The nature of experiment [1]: small molecules captured by biotinylated probe aFSTL3 – biochemical, small-molecule microarray, fluorescence 635/667, stem cell growth factor project, primary screen (AID 1064).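 Note: measures binding of the biotinylated anti-FSTL3 antibody to printed compounds.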 The conditions noted are these: higher = more signal.
Experiment [2] is described as follows: binders from COS7 lysate, DM2A8 probe, primary screen, torsin A project, cell lysate, small-molecule microarray, fluorescence 635/667 (AID 1065). The conditions noted are these: higher = more signal, COS7 lysate expressing mutant human TOR1A.
A short description of experiment [3]: small molecules captured by biotinylated probe aFGF2 – biochemical, small-molecule microarray, fluorescence 635/667, stem cell growth factor project, primary screen (AID 1067).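 Note: measures binding of biotinylated aFGF2 protein to printed compounds on slides; z-score merges feature fluorescence and signal-to-noise across triplicate slides.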 To be noted: higher = more signal.
A short description of experiment [4]: small molecules captured by biotinylated probe aFGF10 – biochemical, small-molecule microarray, fluorescence 635/667, stem cell growth factor project, primary screen (AID 1071).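 Note: score merges 667 nm spot intensity and signal to noise from triplicate slides.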 The conditions noted are these: higher = more signal.
The target in experiment [5] is Neurogenic locus notch homolog protein 2 (Homo sapiens) (UniProt Q04721). Description: small molecules binding Notch2 protein – biochemical, small-molecule microarray, 635 nm fluorescence, stem cell growth factors, primary screen (AID 1073). To be noted: higher = more signal.
The target of experiment [6] is Pro-neuregulin-1, membrane-bound isoform (Homo sapiens) (UniProt Q02297). The experiment is described as follows: small molecules binding neuregulin-1 protein – biochemical, small-molecule microarray, fluorescence 635/667, psychiatric disease protein project, primary screen (AID 1075).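 Note: score combines 667 nm spot fluorescence with signal to noise.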 The conditions noted are these: NRG1 binding, 635 nm fluorescence, higher = more signal.

The subject of experiment [7] is Neuregulin-1 EGF-like domain. The experiment is described as follows: small molecules binding NRG1 EGF domain – biochemical, small-molecule microarray, 635 nm fluorescence, primary screen (AID 1081).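 Note: binding of the protein to compounds printed on small-molecule microarray slides.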 To be noted: higher = more signal.
Experiment [8] can be described thus: FRG1 expression reporter modulators in myotubes – cell-based, C2C12 myotubes, firefly/Renilla luciferase, luminescence, FRG1 inhibition for FSHD, primary screen (AID 1084). The conditions noted are these: FRG1 promoter luciferase, higher = more signal, called active from +8 up or from −8 down.
Experiment [9] can be described thus: small molecules captured by biotinylated probe aFST – biochemical, small-molecule microarray, fluorescence 635/667, stem cell growth factor project, primary screen (AID 1086).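 Note: score merges 667 nm fluorescence with signal-to-noise of each printed compound spot.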 To be noted: higher = more signal.
Experiment [10] can be described thus: binders of probe aHhip on microarray, primary screen, stem cell growth factor project, biochemical, small-molecule microarray, fluorescence 635/667 (AID 1087).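 Note: score merges spot fluorescence at 667nm with spot signal to noise ratio.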 To be noted: higher = more signal.
The subject of experiment [11] is PRMT1 (protein arginine N-methyltransferase 1). Description: small molecules binding arginine methyltransferase PRMT1 – biochemical, small-molecule microarray, 635 nm fluorescence, primary screen (AID 1088).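 Note: binding of Prmt1 protein to compounds spotted on small-molecule microarray slides.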 The conditions noted are these: higher = more signal.
A short description of experiment [12]: growth effects on S. cerevisiae YJM789 – YJM789 clinical isolate, OD600, 24 h, basal, primary screen (AID 1089).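 Note: growth of clinical yeast isolate S. cerevisiae YJM 789 seeded 1000 cells per well; test concentration not given here.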 To be noted: higher = more signal, called active from +8 up or from −8 down.
Experiment [13] in a line: S. pombe growth modifiers, basal conditions – strain 972, OD600, 24 h, no modulator, primary screen (AID 1090).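 Note: basal condition with compound alone and no growth modifier present; test concentration not given here.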 The conditions noted are these: S. pombe 972 growth, higher = more signal, called active from +8 up or from −8 down.
Experiment [14] is described as follows: budding yeast growth modifiers under rapamycin – strain BY4716, OD600, 96 h, primary screen (AID 1091). Note: test concentration not given here. To be noted: S. cerevisiae BY4716 + rapamycin, higher = more signal, called active from +8 up or from −8 down.
Experiment [15] has as its target Torsin-1A-interacting protein 2 (Homo sapiens) (UniProt Q8NFQ8). The experiment is described as follows: small molecules binding lysate-expressed LULL1 – cell lysate, human LULL1 lysate, 635/667 nm fluorescence, primary screen (AID 1092).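 Note: score merges per-feature 667 nm fluorescence with signal-to-noise.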 The conditions noted are these: small-molecule microarray, hLULL1 lysate binding, 635 nm fluorescence; higher = more signal.
A short description of experiment [16]: optical density change of DRC41 E. coli – strain DRC41, OD650, 24 h, E. coli filamentation project, primary screen (AID 1093).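 Note: MC1000 strain lacking acrAB efflux and sulA so SOS filamentation is blocked; test concentration not given here.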 To be noted: E. coli DRC41 growth, higher = more signal, called active from +8 up or from −8 down.
A short description of experiment [17]: probe aLefty2 binding to arrayed compounds – biochemical, biotinylated probe, 635/667 nm fluorescence, primary screen (AID 1094).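 Note: score merges spot fluorescence near 667 nm with spot signal-to-noise ratio.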 To be noted: small-molecule microarray, higher = more signal.
For experiment [18], the system named is Noggin (protein binding on small-molecule microarray). The experiment is described as follows: small molecules binding Noggin protein – biochemical, 635/667 nm fluorescence, primary screen (AID 1095).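 Note: score merges 667 nm feature fluorescence with signal to noise over triplicate slides.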 The conditions noted are these: 635 nm fluorescence, higher = more signal.
Experiment [19] has as its target Neurogenic locus notch homolog protein 3 (Homo sapiens) (UniProt Q9UM47). The experiment is described as follows: small molecules binding NOTCH3 protein – biochemical, 635/667 nm fluorescence, primary screen (AID 1096). To be noted: small-molecule microarray, 635 nm fluorescence, higher = more signal.
The nature of experiment [20]: probe aEGFR binding to arrayed compounds – biochemical, biotinylated probe, 635/667 nm fluorescence, primary screen (AID 1097).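 Note: probe is a biotinylated anti-EGFR antibody binding compounds printed on slides; score combines fluorescence near 667 nm and signal to noise of each spot.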 To be noted: small-molecule microarray, higher = more signal.

This passage reports composite z-score and z-score results from PubChem BioAssay.

The source made the active and inactive calls.

Sequence of Pro-neuregulin-1, membrane-bound isoform (Homo sapiens) (Q02297 whole entry, looked up, canonical isoform): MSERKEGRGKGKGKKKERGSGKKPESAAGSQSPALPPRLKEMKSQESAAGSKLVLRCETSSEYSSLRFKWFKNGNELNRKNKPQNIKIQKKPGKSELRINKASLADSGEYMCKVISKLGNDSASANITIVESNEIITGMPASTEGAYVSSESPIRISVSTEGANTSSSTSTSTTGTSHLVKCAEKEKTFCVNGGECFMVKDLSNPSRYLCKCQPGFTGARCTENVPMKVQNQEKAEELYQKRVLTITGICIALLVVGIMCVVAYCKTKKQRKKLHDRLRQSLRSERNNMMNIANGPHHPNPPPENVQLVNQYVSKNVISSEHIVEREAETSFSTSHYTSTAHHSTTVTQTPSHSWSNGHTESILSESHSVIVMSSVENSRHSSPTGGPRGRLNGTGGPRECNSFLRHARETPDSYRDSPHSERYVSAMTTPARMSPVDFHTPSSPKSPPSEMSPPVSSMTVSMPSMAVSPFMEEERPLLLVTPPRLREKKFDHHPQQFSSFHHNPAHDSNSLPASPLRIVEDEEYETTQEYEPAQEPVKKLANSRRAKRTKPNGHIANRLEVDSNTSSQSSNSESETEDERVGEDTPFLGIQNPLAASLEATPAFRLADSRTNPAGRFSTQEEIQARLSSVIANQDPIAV
Sequence of Neurogenic locus notch homolog protein 3 (Homo sapiens) (Q9UM47 whole entry, looked up): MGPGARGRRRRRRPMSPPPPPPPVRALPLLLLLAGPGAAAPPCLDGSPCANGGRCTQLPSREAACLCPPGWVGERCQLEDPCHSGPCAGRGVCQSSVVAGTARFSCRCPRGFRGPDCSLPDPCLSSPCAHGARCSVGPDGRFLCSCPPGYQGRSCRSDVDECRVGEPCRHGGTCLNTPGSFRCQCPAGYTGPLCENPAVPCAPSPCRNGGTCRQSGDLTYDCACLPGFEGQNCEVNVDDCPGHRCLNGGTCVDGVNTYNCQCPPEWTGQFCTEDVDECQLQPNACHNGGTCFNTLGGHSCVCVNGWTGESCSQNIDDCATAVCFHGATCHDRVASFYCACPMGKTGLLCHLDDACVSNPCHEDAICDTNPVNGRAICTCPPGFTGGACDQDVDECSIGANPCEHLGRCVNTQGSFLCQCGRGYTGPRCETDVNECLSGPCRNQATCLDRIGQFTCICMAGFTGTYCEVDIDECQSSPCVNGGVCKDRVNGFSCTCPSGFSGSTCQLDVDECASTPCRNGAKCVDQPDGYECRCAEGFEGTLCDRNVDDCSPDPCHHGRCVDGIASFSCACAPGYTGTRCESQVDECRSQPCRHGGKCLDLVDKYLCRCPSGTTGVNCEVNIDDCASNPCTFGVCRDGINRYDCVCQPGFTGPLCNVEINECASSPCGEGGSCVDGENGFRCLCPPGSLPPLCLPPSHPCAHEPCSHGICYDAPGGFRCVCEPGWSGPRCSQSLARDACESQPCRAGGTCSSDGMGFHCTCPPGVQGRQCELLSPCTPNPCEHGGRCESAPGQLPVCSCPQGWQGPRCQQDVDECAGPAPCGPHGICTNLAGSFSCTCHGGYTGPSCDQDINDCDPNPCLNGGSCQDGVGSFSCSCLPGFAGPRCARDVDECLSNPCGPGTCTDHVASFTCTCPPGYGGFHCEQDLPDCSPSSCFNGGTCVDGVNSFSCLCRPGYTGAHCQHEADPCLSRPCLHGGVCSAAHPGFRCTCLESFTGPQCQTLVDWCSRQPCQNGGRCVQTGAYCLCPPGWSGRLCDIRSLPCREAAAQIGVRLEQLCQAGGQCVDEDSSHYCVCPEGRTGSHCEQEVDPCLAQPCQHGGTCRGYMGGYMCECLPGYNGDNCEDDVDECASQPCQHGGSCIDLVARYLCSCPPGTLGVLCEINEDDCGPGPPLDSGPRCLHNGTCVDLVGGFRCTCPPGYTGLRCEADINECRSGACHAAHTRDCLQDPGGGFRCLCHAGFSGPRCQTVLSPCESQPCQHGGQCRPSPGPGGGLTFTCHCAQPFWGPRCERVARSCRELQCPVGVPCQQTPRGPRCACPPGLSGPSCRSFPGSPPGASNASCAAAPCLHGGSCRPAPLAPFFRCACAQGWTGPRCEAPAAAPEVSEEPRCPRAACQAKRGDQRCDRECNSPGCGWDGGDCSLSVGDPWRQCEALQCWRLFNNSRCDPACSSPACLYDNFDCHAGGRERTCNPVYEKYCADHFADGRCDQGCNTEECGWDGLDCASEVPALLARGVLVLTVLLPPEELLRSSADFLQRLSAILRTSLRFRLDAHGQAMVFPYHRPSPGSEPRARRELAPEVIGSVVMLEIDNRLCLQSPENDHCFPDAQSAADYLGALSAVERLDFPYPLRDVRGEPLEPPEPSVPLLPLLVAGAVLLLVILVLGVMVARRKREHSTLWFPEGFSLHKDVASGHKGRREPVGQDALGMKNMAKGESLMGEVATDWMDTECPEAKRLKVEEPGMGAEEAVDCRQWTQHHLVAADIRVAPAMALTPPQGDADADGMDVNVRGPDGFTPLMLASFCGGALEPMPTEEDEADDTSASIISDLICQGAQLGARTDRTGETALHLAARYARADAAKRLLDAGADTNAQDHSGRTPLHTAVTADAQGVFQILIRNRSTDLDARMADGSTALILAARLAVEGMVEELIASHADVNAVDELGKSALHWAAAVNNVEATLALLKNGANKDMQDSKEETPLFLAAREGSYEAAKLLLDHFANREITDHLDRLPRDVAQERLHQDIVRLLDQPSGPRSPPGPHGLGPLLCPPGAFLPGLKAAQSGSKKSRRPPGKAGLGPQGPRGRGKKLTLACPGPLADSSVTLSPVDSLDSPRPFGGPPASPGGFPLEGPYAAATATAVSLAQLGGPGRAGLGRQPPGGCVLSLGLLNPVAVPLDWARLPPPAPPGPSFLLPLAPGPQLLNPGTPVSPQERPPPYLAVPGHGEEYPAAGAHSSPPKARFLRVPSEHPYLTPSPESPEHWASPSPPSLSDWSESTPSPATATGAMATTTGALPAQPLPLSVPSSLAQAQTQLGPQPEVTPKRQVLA
Sequence of Torsin-1A-interacting protein 2 (Homo sapiens) (Q8NFQ8 whole entry, looked up): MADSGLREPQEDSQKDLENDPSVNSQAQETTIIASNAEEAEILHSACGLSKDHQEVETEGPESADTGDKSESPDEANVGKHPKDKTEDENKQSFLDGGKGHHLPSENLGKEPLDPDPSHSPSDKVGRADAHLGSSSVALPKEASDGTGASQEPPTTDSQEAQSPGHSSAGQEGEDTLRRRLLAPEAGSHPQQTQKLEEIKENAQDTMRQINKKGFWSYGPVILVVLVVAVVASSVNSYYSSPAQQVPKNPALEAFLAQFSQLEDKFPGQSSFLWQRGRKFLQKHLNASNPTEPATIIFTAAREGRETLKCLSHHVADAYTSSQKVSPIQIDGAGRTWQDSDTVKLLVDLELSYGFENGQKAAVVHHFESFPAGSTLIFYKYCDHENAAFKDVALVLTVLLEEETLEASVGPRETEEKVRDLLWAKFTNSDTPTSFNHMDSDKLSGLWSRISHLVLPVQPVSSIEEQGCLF

Turning to `C=CCC(OC(C)=O)[C@@H]1[C@@H](N(Cc2ccc(-c3cccc(C(F)(F)F)c3)o2)C(=O)Cc2ccc(F)cc2)c2cc(OCCCO)ccc2N1C(=O)Cc1ccc2ccccc2c1` (stereo not given in full), the composite z-score in [1] is 0.136; in experiment [2] it was -0.648; in experiment [3], -0.129; in experiment [4], 0.53; in [5], -0.349; in [6], -0.257. The composite z-score in [7] was -0.285; in experiment [9] it was -0.106; in [10], -0.212; in experiment [11], -0.783; in experiment [15], -0.199; in [17], -0.118. For the same compound, the composite z-score is -0.244 in [18], -0.855 in experiment [19] and -0.125 in [20]. The z-score in experiment [8] is 0.116 (inactive); in experiment [12] it was -0.554 (inactive); in experiment [13], 0.181 (inactive); in experiment [14] it was -0.669 (inactive); in [16], -1.01 (inactive).

Regarding `COc1ccc([Si](C)(C)[C@H]2[C@H](CC(=O)N3Cc4ccccc4C[C@H]3CO)O[C@@]3(C(=O)N(C)c4ccccc43)[C@@H]2C)cc1`, the composite z-score was 0.271 in experiment [1]; 1.09 in experiment [2]; -0.081 in [3]; 0.583 in experiment [4]; 0.647 in experiment [5]; 1.65 in [6]. Besides, the composite z-score was determined as 1.36 in experiment [7]; 0.596 in experiment [9]; 0.315 in experiment [10]; 1.53 in experiment [11]; 2.13 in [15]; 0.173 in [17]. Also, the composite z-score in experiment [18] is 1.91; in [19], 1.08; in [20], -0.0839. The z-score in experiment [8] was -3.34 (inactive); in experiment [12], -1.52 (inactive); in experiment [13], -2.06 (inactive); in experiment [14], -0.0615 (inactive); in experiment [16], 0.456 (inactive).

Take `C=CCNC(=O)[C@@H]1[C@H]2C(=O)O[C@H](c3ccccc3)[C@H](c3ccccc3)N2[C@H](c2ccc(OCCO)cc2)[C@@]12C(=O)Nc1ccc(C#CC3(O)CCCCCC3)cc12`: the composite z-score in experiment [1] is 0.0068; in experiment [2] it was 0.927; in experiment [3] it was -0.0765; in [4], 0.592; in experiment [5], 1.21; in [6] it was 1.29. Besides, the composite z-score was 1.29 in [7]; 0.551 in [9]; -0.0994 in experiment [10]; 1.45 in [11]; 2.55 in experiment [15]; 0.0208 in experiment [17]. Also, the composite z-score in [18] worked out at 1.03; in experiment [19], 1.07; in [20], 0.0519. Moreover, the z-score in experiment [8] was 0.803 (inactive); in experiment [12], 1.84 (inactive); in [13] it was 0.267 (inactive); in [14], 4.71 (inactive); in [16], 1.2 (inactive).

For the compound `O=C1C=C(c2ccccc2)C(=O)C2=C1CC([C@H]1Oc3ccccc3S(=O)(=O)N3CCC[C@@H]13)=CC2`, the composite z-score was -0.415 in experiment [1]; -0.618 in [2]; -0.119 in experiment [3]; -0.0024 in experiment [4]; -0.103 in [5]; 0.0032 in experiment [6]. For the same compound, the composite z-score is -0.702 in [7]; 1.49 in [9]; -0.0296 in experiment [10]; 0.345 in experiment [11]; -0.101 in [15]; -0.183 in experiment [17]. Besides, the composite z-score in experiment [18] was -0.194; in experiment [19], 0.0989; in [20], -0.135. Besides, the z-score in experiment [8] is -0.7 (inactive); in [12], -0.418 (inactive); in experiment [13], -3.32 (inactive); in experiment [14] it was 13.4 (active); in experiment [16], 0.542 (inactive).

For the compound `CN1C(=O)C2C(C1=O)C1C=C(c3ccc(CO)cc3)C2C(C2CC2)N1C` (stereo not given), the composite z-score in experiment [1] is -0.23; in [2], 0.388; in [3], -0.0932; in experiment [4], 0.0656; in [5] it was -0.337; in experiment [6], 1.16. Further, the composite z-score in experiment [7] was 0.811; in [9], -0.176; in [10], 0.0749; in [11], -0.346; in [15] it was 0.956; in experiment [17] it was -0.209. Also, the composite z-score in experiment [18] is 0.102; in [19], -0.414; in [20], -0.229. In addition, the z-score is 0.0916 (inactive) in experiment [8]; 0.724 (inactive) in [12]; -1.36 (inactive) in [13]; 2.59 (inactive) in experiment [14]; 0.689 (inactive) in [16].
